In PubChem BioAssay (NCI):
This is part of a sample that, as a whole, favours compounds with a hit. Of some 83,000 tested, about 20% had one in any assay.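 Percent growth is the endpoint: 0 to 100 indicates growth inhibition (40 means 60% inhibition), 0 means no net growth, and negative values indicate cell death.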 Calls of active or inactive are those of the source. The calls were made as follows: active = growth percent below 10; inactive = the rest.

tested on: EKVX NSCLC; assay: NCI-60 one-dose screen, 48 h (100 = growth as untreated, 0 = no growth, -100 = all killed); settings: 10 µM unless noted

Structure (SMILES) | growth
COc1ccc(NC(=O)Nc2ccc(OCc3ccc(F)cc3)cc2)cc1 | 74.2% (inactive)
COc1ccc(/C=C/c2nc3ccccc3n3c(-c4ccc(Cl)cc4)nnc23)cc1 | 88.7% (inactive)
CC1(C)CC[C@]2(C(=O)O)CC[C@]3(C)C(=CCC4[C@@]5(C)C[C@@H](O)[C@@H]6OC(c7ccccc7Br)OC[C@@]6(C)C5CC[C@]43C)C2C1 (stereo partly specified) | 18.4% (inactive)
CC(=O)OCC1OC(OC2C(COC(C)=O)OC(n3cc(COc4ccc5ccc(=O)oc5c4)nn3)C(OC(C)=O)C2OC(C)=O)C(OC(C)=O)C(OC(C)=O)C1OC(C)=O (stereo unspecified) | 107% (inactive)
COc1ccc(Cc2nn(CC(=O)N/N=C/c3ccc(F)cc3)c(=O)c3c(C)noc23)cc1 | 29.8% (inactive)
O=C(c1ccccc1)C(c1c[nH]c2ccccc12)c1c[nH]c2ccccc12 | 76.5% (inactive)
N=C1N=C(SCc2nc3ccccc3[nH]2)NC(=O)/C1=C/c1ccc(Cl)cc1 | 106% (inactive)
Cn1cc(-c2cc3nc(-c4c[nH]c5ccc(Cl)cc45)cc(N)n3n2)c2ccccc21 | -88.6% (active)
CC1(C)CC[C@]2(C(=O)O)CC[C@]3(C)C(=CCC4[C@@]5(C)C[C@@H](O)[C@@H]6OC(c7ccco7)OC[C@@]6(C)C5CC[C@]43C)C2C1 (stereo partly specified) | 22.8% (inactive)
COc1ccc(C2CC(c3ccc(S(=O)(=O)NCCNc4nc(Nc5ccc(F)cc5)nc(N(C)C)n4)cc3)=Nc3c(N)nc(N)nc3N2)cc1 (stereo unspecified) | 87.9% (inactive)
O=C(Nc1ccccc1)N1CCN(c2cc(-c3cn(-c4ccccc4)nc3-c3cccc(O)c3)ccn2)CC1 | 77.1% (inactive)
